Assay outcomes: PubChem, National Center for Advancing Translational Sciences (NCATS)
Menin-MLL FL inh: inhibitors of human menin-MLL interaction, wild-type MLL peptide; Fluorescence polarization, fluorescein-MLL peptide displacement from menin; FP activity change, % at 61.4 µM; 290,000 tested, under 10 active; AID 1766; active = well fitted curve in the direction sought with a large enough effect in the polarisation, not every such curve was filed as active; inconclusive = small, poorly fitted or top-dose-only effect, or effect the other way, or a change in a side signal; inactive = no such curve, though single readings can be large or run the other way; the % refers to the polarisation; note: % of control where 0% means no effect
KCNH2 WT inh: KCNH2 (human, wildtype) channel inhibition; U2OS, BacMam KCNH2, thallium flux FluxOr; hits give low values; activity change, % at 1.84 µM; 340,000 compounds, 0.37% hits; AID 720551;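 active = maximum activity change below -70%; inconclusive = maximum activity change between -70% and -50%; inactive = maximum activity change above -50%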; note: % is set by controls: 0 for no effect and ±100 for the full control effect
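U2OS cells transduced with wild-type KCNH2 virus are loaded with FluxOr dye for 45 min, and thallium flux is measured in kinetic reads before and after stimulation buffer. Rate constants are normalized to DMSO controls.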
Menin MLL FP TR: inhibitors of human menin-MLL interaction, mutant MLL peptide | O00255 | Menin + Texas Red MLL mutant peptide, fluorescence polarization | Potency, µM (doses to about 61.6 µM), inactives show at the top dose FP activity change, negative = inhibition, hits mostly inhibitors | 270,000 compounds, 0.23% hits; active = well fitted inhibition curve with a large enough effect in the polarisation, with a control signal flat, not every such curve was filed as active; inconclusive = small, poorly fitted or top-dose-only effect, or effect the other way, or a change in a side signal; inactive = no such curve, though single readings can be large or run the other way; the % refers to the polarisation; note: potency is the fitted concentration of half-maximal effect; % of control where 0% means no effect
MLL CXXC-DNA inh: blocks binding of human MLL CXXC domain to DNA | Q03164 | MLL-CXXC / FITC-HOXA9 DNA fluorescence polarization | Potency, µM (series often up to 115 µM), without a hit: top-dose activity change, negative = inhibition, usual class: inhibitors | 290,000 compounds, 0.037% hits; active = well fitted inhibition curve with a large enough effect in the polarisation, with a control signal flat, not every such curve was filed as active; inconclusive = small, poorly fitted or top-dose-only effect, or effect the other way, or a change in a side signal; inactive = no such curve, though single readings can be large or run the other way; the % refers to the polarisation; note: potency is the fitted concentration of half-maximal effect
Target sequence (Q03164 whole entry, looked up, the tested form may be a part): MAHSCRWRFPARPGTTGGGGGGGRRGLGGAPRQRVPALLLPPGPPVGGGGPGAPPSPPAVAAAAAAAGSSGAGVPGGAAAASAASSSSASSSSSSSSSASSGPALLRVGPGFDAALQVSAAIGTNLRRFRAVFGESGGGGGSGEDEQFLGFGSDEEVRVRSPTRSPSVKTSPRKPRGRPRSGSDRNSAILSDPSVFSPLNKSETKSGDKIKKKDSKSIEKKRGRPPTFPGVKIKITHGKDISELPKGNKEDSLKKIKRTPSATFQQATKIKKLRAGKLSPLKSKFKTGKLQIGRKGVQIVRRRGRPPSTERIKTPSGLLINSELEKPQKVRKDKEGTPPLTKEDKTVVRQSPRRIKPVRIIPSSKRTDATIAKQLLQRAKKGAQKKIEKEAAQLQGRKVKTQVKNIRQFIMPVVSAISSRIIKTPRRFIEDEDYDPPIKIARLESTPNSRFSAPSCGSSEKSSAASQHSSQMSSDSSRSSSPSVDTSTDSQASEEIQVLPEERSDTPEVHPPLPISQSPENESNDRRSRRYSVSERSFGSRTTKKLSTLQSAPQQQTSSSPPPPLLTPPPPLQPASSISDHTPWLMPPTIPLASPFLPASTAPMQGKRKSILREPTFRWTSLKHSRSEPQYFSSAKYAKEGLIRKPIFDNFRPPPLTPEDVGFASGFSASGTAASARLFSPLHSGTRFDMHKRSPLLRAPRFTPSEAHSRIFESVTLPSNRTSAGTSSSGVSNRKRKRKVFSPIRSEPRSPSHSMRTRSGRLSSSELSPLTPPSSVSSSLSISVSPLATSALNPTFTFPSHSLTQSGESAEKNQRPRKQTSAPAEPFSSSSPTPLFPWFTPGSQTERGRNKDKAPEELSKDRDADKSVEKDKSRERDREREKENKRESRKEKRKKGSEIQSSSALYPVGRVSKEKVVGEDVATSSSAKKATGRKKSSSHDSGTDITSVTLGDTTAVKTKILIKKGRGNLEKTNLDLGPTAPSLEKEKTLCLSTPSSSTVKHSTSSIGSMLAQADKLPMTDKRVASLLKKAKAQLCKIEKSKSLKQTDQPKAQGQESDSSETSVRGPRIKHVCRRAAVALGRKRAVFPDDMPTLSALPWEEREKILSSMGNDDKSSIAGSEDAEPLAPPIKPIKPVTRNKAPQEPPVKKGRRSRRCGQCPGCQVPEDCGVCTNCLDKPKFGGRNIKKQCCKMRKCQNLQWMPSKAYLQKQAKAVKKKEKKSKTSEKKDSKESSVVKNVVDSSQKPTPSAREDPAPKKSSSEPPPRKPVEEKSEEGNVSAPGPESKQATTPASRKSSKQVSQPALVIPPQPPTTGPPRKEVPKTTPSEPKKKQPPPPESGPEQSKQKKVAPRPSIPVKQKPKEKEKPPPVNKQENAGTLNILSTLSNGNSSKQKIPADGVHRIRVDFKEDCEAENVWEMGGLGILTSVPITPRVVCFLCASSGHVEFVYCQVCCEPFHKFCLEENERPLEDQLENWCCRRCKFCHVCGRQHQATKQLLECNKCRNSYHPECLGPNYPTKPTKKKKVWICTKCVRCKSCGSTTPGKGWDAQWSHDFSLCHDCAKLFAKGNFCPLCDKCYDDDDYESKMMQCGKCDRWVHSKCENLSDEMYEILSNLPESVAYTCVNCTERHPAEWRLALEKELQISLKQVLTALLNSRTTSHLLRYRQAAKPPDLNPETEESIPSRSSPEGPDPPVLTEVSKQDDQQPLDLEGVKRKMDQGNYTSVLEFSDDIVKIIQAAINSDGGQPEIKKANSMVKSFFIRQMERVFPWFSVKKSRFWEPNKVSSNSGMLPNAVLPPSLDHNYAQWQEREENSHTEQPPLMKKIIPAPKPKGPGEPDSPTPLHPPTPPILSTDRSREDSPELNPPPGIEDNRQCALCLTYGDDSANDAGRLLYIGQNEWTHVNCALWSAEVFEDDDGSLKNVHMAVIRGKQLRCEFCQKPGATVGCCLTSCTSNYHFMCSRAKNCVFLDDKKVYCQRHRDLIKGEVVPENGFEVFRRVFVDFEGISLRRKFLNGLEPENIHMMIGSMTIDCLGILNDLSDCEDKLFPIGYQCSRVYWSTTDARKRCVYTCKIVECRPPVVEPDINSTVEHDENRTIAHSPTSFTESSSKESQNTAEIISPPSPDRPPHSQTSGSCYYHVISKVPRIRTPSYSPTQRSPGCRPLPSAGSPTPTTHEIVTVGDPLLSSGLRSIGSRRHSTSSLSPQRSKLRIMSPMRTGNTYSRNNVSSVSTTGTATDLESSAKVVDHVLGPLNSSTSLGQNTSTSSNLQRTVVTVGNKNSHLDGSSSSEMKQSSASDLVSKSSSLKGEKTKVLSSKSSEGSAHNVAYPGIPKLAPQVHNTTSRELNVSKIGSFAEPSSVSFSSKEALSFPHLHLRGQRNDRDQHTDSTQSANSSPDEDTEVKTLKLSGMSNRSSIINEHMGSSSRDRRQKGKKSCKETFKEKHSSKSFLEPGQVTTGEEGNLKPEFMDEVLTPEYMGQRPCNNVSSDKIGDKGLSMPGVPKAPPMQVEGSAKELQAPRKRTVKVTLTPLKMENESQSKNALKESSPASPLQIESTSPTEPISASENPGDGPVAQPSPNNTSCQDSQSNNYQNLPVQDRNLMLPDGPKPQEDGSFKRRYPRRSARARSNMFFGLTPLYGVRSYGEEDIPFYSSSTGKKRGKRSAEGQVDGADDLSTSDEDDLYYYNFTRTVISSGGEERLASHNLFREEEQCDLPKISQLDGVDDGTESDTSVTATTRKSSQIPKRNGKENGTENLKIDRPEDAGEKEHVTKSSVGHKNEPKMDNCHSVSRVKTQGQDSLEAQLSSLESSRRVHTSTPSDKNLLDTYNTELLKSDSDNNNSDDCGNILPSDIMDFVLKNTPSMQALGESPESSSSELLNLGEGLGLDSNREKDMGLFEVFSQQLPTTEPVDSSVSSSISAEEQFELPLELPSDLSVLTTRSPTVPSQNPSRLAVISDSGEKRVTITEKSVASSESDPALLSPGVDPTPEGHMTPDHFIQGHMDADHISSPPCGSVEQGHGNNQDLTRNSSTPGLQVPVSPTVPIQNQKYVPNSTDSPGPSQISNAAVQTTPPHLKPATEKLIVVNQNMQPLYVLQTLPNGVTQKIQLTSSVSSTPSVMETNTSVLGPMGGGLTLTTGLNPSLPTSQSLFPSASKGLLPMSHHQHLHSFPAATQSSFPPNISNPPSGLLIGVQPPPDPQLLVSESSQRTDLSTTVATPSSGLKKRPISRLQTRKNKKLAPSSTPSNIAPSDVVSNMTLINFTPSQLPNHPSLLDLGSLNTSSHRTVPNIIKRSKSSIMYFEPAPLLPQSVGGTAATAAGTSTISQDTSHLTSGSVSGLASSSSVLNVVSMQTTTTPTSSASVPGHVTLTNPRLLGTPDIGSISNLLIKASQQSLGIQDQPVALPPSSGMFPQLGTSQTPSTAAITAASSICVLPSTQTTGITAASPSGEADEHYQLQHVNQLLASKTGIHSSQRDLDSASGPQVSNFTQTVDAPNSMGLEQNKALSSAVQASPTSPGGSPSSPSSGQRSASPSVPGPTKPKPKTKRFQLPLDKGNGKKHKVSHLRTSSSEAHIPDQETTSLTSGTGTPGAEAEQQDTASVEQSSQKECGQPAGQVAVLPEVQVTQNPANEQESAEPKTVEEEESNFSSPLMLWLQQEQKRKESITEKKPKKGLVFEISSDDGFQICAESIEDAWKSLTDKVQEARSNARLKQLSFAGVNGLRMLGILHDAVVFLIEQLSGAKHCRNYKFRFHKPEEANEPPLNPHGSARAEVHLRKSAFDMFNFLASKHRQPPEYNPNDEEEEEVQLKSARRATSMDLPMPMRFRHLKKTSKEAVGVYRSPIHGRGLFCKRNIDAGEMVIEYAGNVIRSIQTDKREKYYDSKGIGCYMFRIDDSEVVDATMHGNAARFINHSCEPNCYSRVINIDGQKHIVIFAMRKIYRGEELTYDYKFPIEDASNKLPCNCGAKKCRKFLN
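Fluorescence polarization: 7 uM MLL-CXXC (stock) preincubated 5 min with compounds, then 50 nM fluorescein-HOX-A9 DNA (stock) added; 30 min ambient. Buffer 50 mM Tris-HCl pH 7.5, 50 mM NaCl, 1 mM DTT, 0.05% BSA.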
KCNH2 3.1 inh: blocks the human KCNH2 3.1 channel isoform; activity change, % (tested at about 1.8 µM); 340,000 compounds, 0.95% hits; U2OS KCNH2 3.1, thallium flux FluxOr; hits give low values;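 active = maximum activity change below -70%; inconclusive = maximum activity change from -70% to -50%; inactive = maximum activity change above -50%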;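 note: thallium influx rate constant from kinetic fluorescence after stimulation buffer; % is set by controls: 0 for no effect and ±100 for the full control effect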
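Normalized rate constant (relative to positive and negative DMSO controls) derived from a 2 min kinetic fluorescence read after stimulation; U2OS cells expressing the 3.1 isoform via virus at 1.77 x 10^8 /mL.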
An asterisk follows results filed as active; u = inconclusive; x = no result shown; [ ] = remark or other dose. A selection: hits, their analogues and other compounds. The true share with any hit is near 1.1%.

SMILES | Menin-MLL FL inh | KCNH2 WT inh | Menin MLL FP TR | MLL CXXC-DNA inh | KCNH2 3.1 inh
Cc1ccc(NC(=O)CCN2CCN(C/C=C/c3ccccc3)CC2)cc1C | 3 | -39 | -15% | 3% | -96*
CS(=O)(=O)N1CCN(c2ccccc2NC(=O)Cc2ccccc2)CC1 | 1 | 5 | -13% | 4% | 5
Cc1nn(C)cc1S(=O)(=O)Nc1ccc(C(F)(F)F)cc1 | x | 14 | x | 21% | 9
COc1cccc(N2C(=NC(=O)C3CCCO3)SC3CS(=O)(=O)CC32)c1 (stereo not drawn) | x | 6 | x | 68% | -24
Cn1cnc(C(=O)NCc2ccccc2)c1C(=O)NCc1ccccc1 | x | -2 | x | x | 4
Fc1ccc(N2CCN(Cc3cn[nH]c3-c3ccccc3)CC2)cc1 | 1 | 3 | x | -5% | u
O=c1c2cc(NC(=S)NCCCN3CCC(Cc4ccccc4)CC3)ccc2nc2n1CCCCC2 | -2 | -29 | u | 15% | -72*
Oc1ccc(C[C@H]2CNC(=S)N2CC2CCCN2C[C@H](Cc2ccc(O)cc2)N2C[C@H](Cc3ccccc3)N(CC3CCCCCC3)C2=S)cc1 (stereo partly drawn) | x | -25 | x | x | -36
Nc1nnc(-c2cc3c(ccc4ccccc43)oc2=O)s1 | u | x | u | -27% | x
CCCCNC(=S)N(Cc1c(C)noc1C)c1ccccc1 | -1 | 12 | 2% | 5% | -117*
CCOc1ccccc1CN1CCNC(=O)C1CC(=O)NCCC1=CCCCC1 (stereo not drawn) | 1 | 21 | -4% | u | -109*
Cc1ccc(C)c(NC(=O)C2CCCN2/C=C/C(=O)C(F)(F)F)c1 (stereo not drawn) | 2 | -1 | 1% | 2% | -119*
O=C(O)Cc1sc(Nc2cccc3ccccc23)nc1-c1ccc(Cl)cc1 | 0 | -3 | u | 5% | 2
O=C(NCC(=O)N1CC=C(c2ccccc2)CC1)c1ccc(OC(F)F)cc1 | x | 35 | x | x | -80*
O=C1CCN(CCc2ccccc2)CCN1[C@H](COc1ccccc1)c1ccccc1 | 2 | -130* | 1% | 11% | -115*
COc1ccc(CCNC(=O)Cn2c(=O)n(CC3CCCO3)c(=O)c3cc(OC)c(OC)cc32)cc1OC (stereo not drawn) | 0 | 29 | 4% | -8% | -141*
CC1CCN(c2ccc(C=O)o2)CC1 | -2 | x | -4% | 9% | -196*
CCOC(=O)c1c(N)c2cc([N+](=O)[O-])ccc2n1C | 0 | -7 | x | -16% | -97*
Cc1cc(C)nc(SCNC(=O)c2ccc(Cl)cc2)n1 | 3 | -9 | 8% | -20% | -101*
c1ccc(CCCNc2ncccn2)cc1 | -3 | -10 | 0% | -7% | -97*
C=CCn1c(SC(C)C(=O)Nc2ccc(F)c(F)c2F)nnc1C1CC1 (stereo not drawn) | x | -8 | x | x | -128*
COc1ccc(CC(O)COS(N)(=O)=O)cc1 (stereo not drawn) | 4 | 6 | -15% | 2% | 10
CC(=O)c1cc2c(cc1F)C(C)(C)CCC2(C)C | x | -3 | x | x | 3
CC(NC(=O)Cc1ccc(S(=O)(=O)N2CCOCC2)s1)c1ccc(Cl)c(Cl)c1 (stereo not drawn) | x | -2 | x | x | -10
CCC(CC)NC(=O)Nc1ccccc1C(F)(F)F | 2 | -112* | x | 13% | -18
SMILES | Menin-MLL FL inh | KCNH2 WT inh | Menin MLL FP TR | MLL CXXC-DNA inh | KCNH2 3.1 inh
CC(OC(=O)Cn1[nH]c(=O)c2ccccc2c1=O)C(=O)Nc1ccc(F)cc1 (stereo not drawn) | x | -20 | x | x | -3
CCOc1ccc(C(=O)NC(=S)Nc2ccc(N3CCC(C)CC3)cc2)cc1[N+](=O)[O-] | 2 | 4 | -1% | 4% | -29
Cc1ccc(C)c(OCCC(=O)N2CCN(S(=O)(=O)c3ccc([N+](=O)[O-])cc3)CC2)c1 | x | 16 | x | x | -139*
COC(=O)C1=C[C@@H](C(=O)OC)C2C3=C(C(=O)[C@]2(C)NC(=O)c2ccccc2)[C@H](C)n2c(=O)n(C)c(=O)n2[C@@H]3C1 (stereo partly drawn) | -1 | x | 10% | x | x
CCOc1ccc2[nH]c(=O)c(CN(CCO)C(=O)c3ccc(Br)cc3)cc2c1 | -2 | -6 | -15% | -7% | -140*
Cc1ccc(-n2ncc3c2CCCC3NC(=O)c2csnn2)cc1C (stereo not drawn) | -3 | -89* | -1% | 2% | 7
CCOCCCNC(=O)CN1C(=O)CSc2ccccc21 | 3 | 0 | -3% | 5% | -72*
N#CC1(NC(=O)CSc2nnc(-c3ccccc3F)o2)CCCCC1 | x | -6 | x | x | u
C[C@H]1CN=C(Nc2ccccc2)N1CC1CCCCCC1 | 3 | -5 | -13% | -2% | 24
COc1ccc(-c2cc(C(F)(F)F)nc(SCC(=O)NCc3ccco3)n2)cc1OC | u | -9 | -1% | -13% | 9
CSC(=NC#N)N1CCN(c2ccc([N+](=O)[O-])cc2)CC1 | 2 | 14 | 8% | 7% | -79*
COc1ccc(CN(C)CC(=O)Nc2ccc(N3CCOCC3)cc2)cc1OC | 0 | 14 | -2% | 4% | 6
COc1cccc(OC)c1OCCCN1CCC(Cc2ccccc2)CC1 | -6 | -10 | u | 2% | -70*
COc1ccc(C=C2C(=O)c3ccccc3C2=O)cc1O | 21 | -1 | u | u | u
OCC1(CCOc2ccccc2)CCN(CC2=Cc3cc(Cl)ccc3OC2)CC1 | -4 | -33 | 13% | 17% | -72*
COc1ccc(C(=O)C2CCCN(C/C=C/c3ccccc3OC)C2)c(OC)c1 (stereo not drawn) | -3 | 29 | -24% | -9% | -71*
CN1CCN(c2nc(-c3ccc(Cl)cc3Cl)nc3ccccc23)CC1 | 5 | -18 | -21% | 14% | -124*
NC(=O)c1nsc(C(=O)N(c2cccc(F)c2)C(C(=O)NC2CCCC2)c2ccco2)c1N (stereo not drawn) | -8 | -4 | 13% | 1% | 10
O=C(CN1CCN(c2ccc(F)cc2)CC1)Nc1nccs1 | -3 | -6 | -13% | 0% | 6
O=C(c1cc(COc2ccc(F)c(F)c2)on1)N1CCN(C2CCCCC2)C(=O)C1 | x | -6 | x | 1% | -125*
CC(C)c1nnc(NC(=O)C2CCN(C(=O)Nc3ccccc3)CC2)s1 | 1 | -5 | -9% | 8% | 6
CC1CCC2C(=O)N3C(CCC(C)C3c3ccc(-c4ccco4)cc3)C(=O)N2C1c1ccc(-c2ccco2)cc1 (stereo not drawn) | 7[11.7 µM] | x | -19%[11.7 µM] | x | x
CN(C)c1ccc(NC(=S)c2ccc3ccccc3n2)cc1 | -3 | 10 | u | 24% | -13
COC(=O)C1CC1[C@H](NC(=O)c1cccnc1)c1ccccc1 (stereo partly drawn) | -4 | x | -13% | x | x
COc1ccc(/C=N/NC(=O)c2ccoc2C)cc1CN1CCN(c2ccc(F)cc2)CC1 | 0 | -49 | 0% | 19% | -110*
Cc1cc(NCCCn2ccnc2)n2ncc(-c3ccc(Cl)cc3)c2n1 | 3 | -2 | u | 19% | -73*
